Test results from PubChem BioAssay.
Calls of active or inactive are those of the source. Unless noted, no rule for the calls is given here.

Tests used:
[1] = resazurin metabolic signal in HepG2 cells – cell-based, resazurin fluorescence, 24 h, PK04 Diversity Set, profiling panel (AID 1172); details: HepG2 viability, higher = more signal; also: test concentration not given here
[2] = budding yeast growth changes without added modifier – OD600, strain BY4716, 24 h, basal condition, primary screen (AID 1173); details: S. cerevisiae BY4716 growth, OD600, 24 h; higher = more signal, called active from +8 up or from −8 down
[3] = viability profiling in MM1S myeloma cells – cell-based, resazurin fluorescence, basal, 24 h, PK04 Diversity Set, profiling panel (AID 1174); details: higher = more signal, called active from +8 up or from −8 down;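 also: MM1S multiple myeloma cell line; test concentration not given here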
[4] = biological target: Dihydroorotate dehydrogenase (quinone), mitochondrial (Plasmodium falciparum (isolate 3D7)) (UniProt Q08210); assay: inhibition of P. falciparum DHODH – biochemical, C-terminal His tag, absorbance 600 nm, primary screen (AID 1175); details: PfDHODH enzyme, DCIP absorbance 600 nm; higher = more signal, called active from +8 up or from −8 down;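 also: recombinant parasite enzyme with a five histidine tag at its C terminus; test concentration not given here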
Dihydroorotate dehydrogenase (quinone), mitochondrial (Plasmodium falciparum (isolate 3D7)), sequence (Q08210 whole entry, looked up): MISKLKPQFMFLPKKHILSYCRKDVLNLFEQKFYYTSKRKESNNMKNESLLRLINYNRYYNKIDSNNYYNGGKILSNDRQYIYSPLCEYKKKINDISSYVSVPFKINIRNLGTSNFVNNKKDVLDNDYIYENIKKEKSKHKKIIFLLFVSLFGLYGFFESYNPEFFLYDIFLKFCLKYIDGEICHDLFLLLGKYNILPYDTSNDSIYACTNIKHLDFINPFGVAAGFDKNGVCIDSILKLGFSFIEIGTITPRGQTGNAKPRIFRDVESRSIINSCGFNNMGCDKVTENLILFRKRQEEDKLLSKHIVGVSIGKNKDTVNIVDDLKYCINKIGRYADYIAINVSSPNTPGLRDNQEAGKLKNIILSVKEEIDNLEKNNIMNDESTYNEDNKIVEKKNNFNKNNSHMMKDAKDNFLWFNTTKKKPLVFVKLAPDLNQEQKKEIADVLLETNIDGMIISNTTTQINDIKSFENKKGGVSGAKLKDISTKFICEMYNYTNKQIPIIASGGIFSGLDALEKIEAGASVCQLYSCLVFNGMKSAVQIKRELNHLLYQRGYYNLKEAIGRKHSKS

[5] = inhibition of PAO1 biofilm formation – strain PAO1, LB-PBS medium, absorbance 600 nm, primary screen (AID 1176); also: test concentration not given here; details: P. aeruginosa PAO1 growth/biofilm, A600, 12 h; higher = more signal
[6] = growth modulation of vineyard yeast isolate – strain RM11-1a, OD600, basal, 24 h, primary screen (AID 1177);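 also: cultures grown under basal conditions with no added stressor; test concentration not given here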; details: S. cerevisiae RM11-1a growth, OD600, 24 h; higher = more signal, called active from +8 up or from −8 down
[7] = growth of efflux-deficient E. coli DRC39 – strain DRC39, OD650, 24 h, E. coli filamentation inducers, primary screen (AID 1178);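 also: growth measured as culture turbidity by optical density at 650 nm; test concentration not given here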; details: E. coli DRC39 acrAB, higher = more signal, called active from +8 up or from −8 down
[8] = growth of efflux-deficient E. coli DRC39 – strain DRC39, OD650, 48 h, E. coli filamentation inducers, primary screen (AID 1179);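 also: screen aims at cell division blockers that make cells filament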; details: E. coli DRC39 delta-acrAB growth, higher = more signal, called active from +8 up or from −8 down
[9] = viability profiling in RPMI8226 myeloma cells – cell-based, resazurin fluorescence, basal, 24 h, PK04 Diversity Set, profiling panel (AID 1180); details: higher = more signal;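 also: RPMI8826 multiple myeloma cell line at 5000 cells per well; test concentration not given here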
[10] = biological target: E3 ubiquitin-protein ligase XIAP (Homo sapiens) (UniProt P98170); assay: small molecules binding XIAP protein – biophysical, small-molecule microarray, fluorescence 635 nm, primary screen (AID 1181); details: higher = more signal;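 also: score merges 667 nm emission and signal to noise over triplicate slides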
E3 ubiquitin-protein ligase XIAP (Homo sapiens), sequence (P98170 whole entry, looked up): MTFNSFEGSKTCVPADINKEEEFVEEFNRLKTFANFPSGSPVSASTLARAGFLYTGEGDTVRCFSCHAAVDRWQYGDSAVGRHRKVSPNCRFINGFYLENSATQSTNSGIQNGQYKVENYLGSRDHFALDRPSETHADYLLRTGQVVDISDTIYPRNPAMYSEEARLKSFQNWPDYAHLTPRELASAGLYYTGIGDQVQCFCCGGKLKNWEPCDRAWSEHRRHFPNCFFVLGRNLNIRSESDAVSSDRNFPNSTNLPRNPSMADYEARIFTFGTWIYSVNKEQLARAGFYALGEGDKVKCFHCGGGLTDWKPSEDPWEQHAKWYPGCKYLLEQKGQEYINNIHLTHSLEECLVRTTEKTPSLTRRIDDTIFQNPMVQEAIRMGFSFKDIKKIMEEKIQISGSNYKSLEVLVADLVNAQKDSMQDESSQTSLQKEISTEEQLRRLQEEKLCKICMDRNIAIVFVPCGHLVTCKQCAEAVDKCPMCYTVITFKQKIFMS

| Structure (SMILES) | z-score [1] | z-score [2] | z-score [3] | composite z-score [4] | z-score [5] | z-score [6] | z-score [7] | z-score [8] | z-score [9] | composite z-score [10] |
| --- | --- | --- | --- | --- | --- | --- | --- | --- | --- | --- |
| COCCOC(=O)N1C(=O)[C@@]2(c3cc(C#CC4(O)CCCCCC4)ccc31)[C@H](c1ccc(OCCO)cc1)N1[C@H](c3ccccc3)[C@H](c3ccccc3)OC(=O)[C@H]1[C@@H]2C(=O)Nc1nc2ccccc2s1 | 1.39 | 1.46 (inactive) | -0.773 (inactive) | -1.19 (inactive) | 2.98 (inactive) | 2.43 (inactive) | -0.0994 (inactive) | -0.347 (inactive) | -0.494 | 0.332 |
| CC(C)=CCCC(C)=CC(O)C1C=CC2C(=O)N(c3ccccc3)C(=O)C2N1Nc1ccccc1F (stereo not given) | 0.856 | -1.18 (inactive) | 0.47 (inactive) | -0.323 (inactive) | 0.505 (inactive) | -0.54 (inactive) | 0.131 (inactive) | 0.739 (inactive) | 1.22 | -0.21 |
| O=C(CS)NCCCCCCNC(=O)[C@@H]1C[C@@H]2C(=O)NCC(=O)N2[C@@H]1c1ccc(O)cc1 | 0.263 | -0.185 (inactive) | 0.426 (inactive) | -0.757 (inactive) | 0.171 (inactive) | -1.97 (inactive) | 0.858 (inactive) | 1.62 (inactive) | 0.0464 | -0.02 |
| COCC(=C=CC[C@@H](O)c1cccc(OCCO)c1)CCO | -0.161 | -0.773 (inactive) | -0.0845 (inactive) | -2.07 (inactive) | -0.59 (inactive) | -0.357 (inactive) | 0.583 (inactive) | 0.464 (inactive) | -0.0794 | -0.241 |
| [N-]=[N+]=NCc1ccccc1[C@@H]1OC(c2ccc(OCCCO)cc2)=N[C@]1(Cc1ccccc1N=[N+]=[N-])C(=O)NCCN1CCOCC1 | -0.591 | -2.33 (inactive) | 0.0903 (inactive) | -0.549 (inactive) | 0.385 (inactive) | -0.186 (inactive) | 0.191 (inactive) | -0.215 (inactive) | -0.846 | -0.0826 |
| COc1ccc([Si](C)(C)[C@@H]2[C@@H](CCn3cc([C@H](O)c4ccccc4)nn3)O[C@]3(C(=O)N(Cc4cccc(N5C(=O)c6cccc7cccc5c67)c4)c4ccccc43)[C@H]2C)cc1 | -0.167 | 1.33 (inactive) | -2.01 (inactive) | 0.736 (inactive) | 0.106 (inactive) | 2.11 (inactive) | -0.494 (inactive) | -0.787 (inactive) | -1.19 | -0.217 |
| COC(=O)[C@@]1(Cc2ccccc2)[C@H]2c3cc(C(=O)N4CCCC4)n(CCSCCO)c3C[C@H]2CN1C(=O)c1ccccc1 | -1.19 | 0.712 (inactive) | -1.63 (inactive) | -0.337 (inactive) | 0.824 (inactive) | 0.53 (inactive) | -1.01 (inactive) | -0.853 (inactive) | -1.68 | 0.361 |
| CCCCCN1CC=CC23O[C@@H]4/C=C\CCC(C)OC(=O)C4[C@H]2C(=O)N(CCCCCCO)[C@@H]3C1=O (stereo not given in full) | 1.1 | -0.262 (inactive) | 0.798 (inactive) | -1.35 (inactive) | 0.165 (inactive) | 0.422 (inactive) | 1.11 (inactive) | 0.848 (inactive) | 1.26 | -0.359 |
| COCCOC(=O)N1C(=O)[C@@]2(c3cc(C#CC4=CCCCC4)ccc31)[C@H](c1ccc(O)cc1)N1[C@H](c3ccccc3)[C@H](c3ccccc3)OC(=O)[C@H]1[C@@H]2C(=O)NC[C@H](O)c1ccccc1 | -1.35 | 0.237 (inactive) | -2.48 (inactive) | -0.495 (inactive) | 1.29 (inactive) | 1.94 (inactive) | -0.396 (inactive) | 0.478 (inactive) | -2.55 | 0.0471 |
| CC(C)(C)OC(=O)CC[C@]1(C(=O)N2CCCCC2)COC(c2ccc(OCCCO)cc2)=N1 | 2.29 | -1.31 (inactive) | 0.619 (inactive) | -0.509 (inactive) | -1.17 (inactive) | -0.398 (inactive) | 0.134 (inactive) | 0.139 (inactive) | 1.41 | 0.162 |
| C=CCNC(=O)[C@H]1[C@@H]2C(=O)O[C@@H](c3ccccc3)[C@@H](c3ccccc3)N2[C@@H](c2ccc(OCCO)cc2)[C@]12C(=O)Nc1ccc(C#CCNC(N)=O)cc12 | -0.598 | 2.3 (inactive) | 0.0869 (inactive) | 0.428 (inactive) | 1.99 (inactive) | 3.25 (inactive) | -0.575 (inactive) | -1.22 (inactive) | 0.687 | -0.163 |
| C=C[C@@H](C)[C@@H](OC(=O)Nc1ccc(SC)cc1)c1ccc(OCCO)cc1 | 0.627 | -3.68 (inactive) | -0.682 (inactive) | 0.05 (inactive) | 0.119 (inactive) | 0.296 (inactive) | -0.68 (inactive) | -0.504 (inactive) | 0.0167 | 0.0879 |
| CCOC(=O)C1=C[C@@H](C(C)(C)C)N(S(=O)(=O)c2ccc(C)cc2)[C@H]1c1ccc(C)cc1 | -0.473 | 1.01 (inactive) | -0.328 (inactive) | -0.186 (inactive) | 0.148 (inactive) | 0.526 (inactive) | -0.617 (inactive) | -0.823 (inactive) | -2.18 | -0.0017 |
